# NRP1-CendR mod – modulators of CendR peptide binding to NRP-1, primary screen, biochemical, fluorescence polarization, uHTS; 0.85% of 360,000 active; inhibition, % at 25 µM; Neuropilin-1 (Homo sapiens), O14786; FAM-RPARPAR peptide binding to NRP-1;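 active = inhibition or corrected inhibition above about 18%, plus a signal ratio from 0.5 to 1.5, limit read from the data, passing the limit was not always enough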
# PABP polyA inh – PABP poly(A) RNA binding inhibitors, primary screen, biochemical, fluorescence polarization, uHTS | inhibition, % at 35 µM | 1% of 290,000 active;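 note: calls also rest on retests at 20 µM and on dose response follow-up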
# MLLE-PAM2 inh – inhibitors of PABP1 MLLE–PAM2 peptide binding, primary screen, biochemical, fluorescence polarization, FITC-PAM2, GST-MLLE. inhibition, % at 20 µM. 0.36% of 360,000 active. AID 588489, 2011; in the data active = inhibition above about 35%, passing the limit was not always enough;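 note: plate controls were DMSO wells with GST-MLLE for no effect and wells lacking GST-MLLE protein for full effect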
# eIF4H inh – human eIF4H binding inhibitors, primary screen, translation initiation inhibitor project, biochemical, uHTS, fluorescence polarization. Eukaryotic translation initiation factor 4H (Homo sapiens), Q15056. eIF4H fluorescence polarization binding assay. inhibition, % at 35 µM. 0.94% of 290,000 active;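 note: calls also rest on retests at 20 µM and on dose response follow-up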
# * hit, by the source's call; ? = inconclusive; · = not tested or not shown; + = active, no number. Rows were chosen to be rich in hits. Some 2.1% of all compounds tested hit in one or more screens of this group. Unless noted, the rule behind the calls is not given here.
SMILES,NRP1-CendR mod,PABP polyA inh,MLLE-PAM2 inh,eIF4H inh
CCN(CC)CCN1CCN(c2cncc(-c3cccc(N)c3)n2)CC1,2,·,-10,·
Cc1noc(C)c1NC(=O)Nc1cccc2c1O[C@@H](CN(C)C)[C@@H](C)CN([C@H](C)CO)C2=O,10,·,-7,·
CCNC(=O)C1(C)CCN(Cc2csc(-c3ccccc3)n2)C1 (stereo not drawn),8,·,-1,·
Cc1ccc(S(=O)(=O)N(C)C[C@@H]2OCc3cn(nn3)CCCC(=O)N([C@@H](C)CO)C[C@H]2C)cc1,-4,·,3,·
Cc1cc(NS(=O)(=O)c2ccc(NC(=S)NC(=O)c3cccnc3)cc2)no1,17,-14,31,-8
O=C(/C=C/c1ccc(S(=O)(=O)N2CCOCC2)cc1)N1CCCCC1,-9,·,6,·
CC(C)c1ccc(C(=O)N2CCCCC2c2cc(C(=O)Nc3ccncc3)no2)cc1 (stereo not drawn),-16,·,-10,·
COCCn1c(C)cc(C(=O)COc2ccc(C)nc2[N+](=O)[O-])c1C,-4,-25,-15,115*
O=c1c2cc(N3CCOCC3)ccc2[nH]c(=S)n1Cc1ccccc1Cl,-10,8,-108,3
Cc1nc(SCC(=O)Nc2c(C)n(C)n(-c3ccccc3)c2=O)nc(C)c1C,1,4,-6,-2
Cc1ccc2c(CC(=O)Nc3ccc(F)c(S(=O)(=O)N4CCOCC4)c3)coc2c1,-10,·,0,·
O=S(=O)(CCNCCc1ccccc1)NCc1ccccc1,2,·,-4,·
CCOc1ccc(S(=O)(=O)NCC2(N3CCCCC3)CCCCC2)cc1,4,·,0,·
CC(=O)Nc1ccc(S(=O)(=O)N(CC(=O)Nc2cc(C)on2)Cc2ccc(F)cc2)cc1,-8,9,3,-10
Cc1[nH][nH]c(=O)c1C(c1c(C)[nH][nH]c1=O)c1cn(Cc2cccc3ccccc23)c2ccccc12,-1,-2,15,-6
CN(Cc1ccc(Cl)cc1)C(=O)COC(=O)CSc1ccc([N+](=O)[O-])cc1,-7,·,40*,·
O=C1C(Cl)=C(NC(=O)c2ccccc2)C(=O)C(Cl)=C1NC(=O)c1ccccc1,-5,25,57*,0
CC(O)(c1cccnc1)c1nc(/C=C/c2ccccc2)cs1 (stereo not drawn),26*,·,1,·
Nc1c(C(=O)Nc2ccccc2F)sc2nc(-c3ccco3)ccc12,-79,73*,4,90*
O=C(c1ccc2c(c1)OCO2)C1CCCN(C(=O)NCc2ccccc2)C1 (stereo not drawn),5,53*,-1,58*
Cc1ccc(OCC(=O)c2cc(C)n(-c3ccccc3)c2C)c([N+](=O)[O-])n1,16,-4,6,46
COc1cccc(CNC(=O)CCS(=O)(=O)c2cc3c(cc2C)NC(=O)CO3)c1,2,-7,-16,11
CNC(=O)C(C)Sc1ccc(S(=O)(=O)N2CCOCC2)cn1 (stereo not drawn),22*,·,-10,·
CCCN(C(=O)CSCc1ccc(Cl)cc1)c1c(N)n(Cc2ccccc2)c(=O)[nH]c1=O,27*,·,1,·
Cc1cc(C(=O)CSc2nnc(N)s2)c(C)n1Cc1cccs1,-1,2.7*,17,77
SMILES,NRP1-CendR mod,PABP polyA inh,MLLE-PAM2 inh,eIF4H inh
COC(=O)C1=C(C)N(c2ccc(OC)cc2)C(=O)/C1=C\c1cccs1,-22,71*,-9,+
Cc1nc2ncnn2c(N2CCN(c3cccc(C(F)(F)F)c3)CC2)c1C,-1,-11,-13,1
CCOc1ccc2c(c1)c1nnc(SCC(=O)NC3CC3)nc1n2C,3,0,12,-5
C(#Cc1ccccc1)C[N+]1(CC#Cc2ccccc2)CCCC1,7,0,-11,-11
CC(C)C(C(=O)NCC1CCCO1)N(C(=O)CNS(=O)(=O)c1ccccc1)C1CCCCC1 (stereo not drawn),-1,-4,3,1
CCCCCc1c2c(cc(O)c1C(=O)O)OC(=O)c1c(cc(OC)cc1C(=O)CCCC)O2,-93,25*,-6,62
Cc1ccc(S(=O)(=O)N2CC3C(=O)C[C@@H](c4ccccc4)N(S(=O)(=O)c4ccccc4Cl)C3CC2c2ccccc2)cc1 (stereo partly drawn),-6,·,·,·
COCc1nnc(NC(=O)c2cccc(NC(=O)C(C)C)c2)s1,-9,5,-2,-2
Cc1cscc(C)c1=S,-4,·,38*,·
CC(C)n1c(O)c(N=NC(=O)CNC(=O)Cc2ccc(Cl)cc2)c2ccccc21,21*,-3,-1,-17
Cn1c(=O)c2[nH]c(CCCc3ccc([N+](=O)[O-])cc3)nc2n(C)c1=O,30*,·,37,·
O=C(CBr)N1CCc2ccccc2C(c2ccccc2)C1 (stereo not drawn),-1,8,-126,84*
COc1cc(OC)nc(Oc2ccc(N)c(C)c2)n1,9,0,-4,14
CSCCCNC(=S)N1CCN(c2ccc(C(C)=O)cc2)CC1,24*,-7,-121,-14
O=C1CCCC2=C1C(c1ccc(O)c(O)c1)Nc1ccc3ncccc3c12 (stereo not drawn),5,+,-12,74*
Cc1nc(C)c(C(=O)Nc2ncc([N+](=O)[O-])s2)o1,-4,8.2*,12,54
CCOC(=O)c1c(C)oc2c1c(C=NCCO)c(O)c1ccccc12,35*,10,52*,?
CCN(CC)C(=O)c1cccc(-c2csc(C(O)(c3ccccc3)C(F)(F)F)n2)c1 (stereo not drawn),-6,·,2,·
Oc1c(Br)cc(/C=N/n2c(-c3ccccc3)n[nH]c2=S)c(Br)c1O,·,90*,·,85*
Cc1cc(C)c2nc(N3C(=O)C(O)=C(C(=O)c4ccco4)C3c3ccco3)sc2c1 (stereo not drawn),-90,37,4,66*
CC(=O)c1sc(NC(=O)c2oc3ccc(F)cc3c2C)nc1C,-12,·,-11,·
NS(=O)(=O)c1ccc(-c2ccc(/C=C3\C(=O)Nc4ccccc43)o2)cc1,·,4,·,5
COC/C=C/C1=CC2=CC(=O)C(C)(OC(=O)C3CCCC3)C(=O)C2=CO1 (stereo not drawn),-38,49*,-9,62*
O=C(Nc1ccc(Cl)c(Cl)c1)Nc1nnc(-c2ccncc2)s1,-35,0.7*,-6,74*
CCN(C(=O)C(C)N1C(=O)/C(=C/c2ccco2)SC1=S)C1CCS(=O)(=O)C1 (stereo not drawn),-40,32*,7,54*
Cc1cc(C)cc(-n2c(SCC(=O)Nc3cccc(S(=O)(=O)NC4=NCCCCC4)c3)nc3ccccc3c2=O)c1,6,97*,-12,+
O=C(COC(=O)C1COc2ccccc2O1)Nc1ccc(Cl)cc1 (stereo not drawn),8,·,-5,·
C/C(Nc1ccc(Cl)cc1)=C1/CCOC1=O,13,·,3,·
COC(=O)[C@@H](NCc1ccc(OC)c(B(O)O)c1)C(C)C,2,·,8,·
CO/N=C(/C(=O)N[C@@H]1C(=O)N2C(C(=O)O)=CCS[C@H]12)c1cnc(N)s1,-158,26,16,36

# Screening data as filed in PubChem.
